Structures are written as SMILES. Results filed as inconclusive are left out. The source made the active and inactive calls. The call rests on the fitted dose curve; in most records, active means well fitted curve in the direction sought with a large enough effect; inconclusive means small, poorly fitted or top-dose-only effect, or another doubt; inactive means no such curve, though single readings can be large; an effect the other way counts as inactive or inconclusive.

Among the data in PubChem BioAssay (NCATS) are Potency values, retold here.

Test [1] in a line: BET inhibitor-based combinations targeting novel dependencies in MECOM-rearranged (r) AML: MV-4-11 cell line (AID 2202233). Further: nearly all actives have a fitted effect of over 45% in size. The method in brief:
(§1)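 Using pin-tool transfer, drugs were added in 11 doses to cells (500/well), incubated 48 hr, and assessed with CellTiter-Glo. Z-AUC is a mean-centring transformation applied separately to each screened line.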

The nature of test [2]: BET inhibitor-based combinations targeting novel dependencies in MECOM-rearranged (r) AML: HNT-34 cell line (AID 2202234). Further: nearly all actives have a fitted effect of over 35% in size. Summed up: as §1
The nature of test [3]: BET inhibitor-based combinations targeting novel dependencies in MECOM-rearranged (r) AML: OCI-AML3 cell line (AID 2202232). Further: nearly all actives have a fitted effect of over 35% in size. As to conditions: Potency: OCI-AML3 viability. Summed up: (§2)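 Viability of cells (500 per well) is scored by luminescent CellTiter-Glo at 48 hr post-dosing. Eleven-point titrations are normalized to DMSO and empty controls and reduced to AUC values.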

Test [4] in a line: BET inhibitor-based combinations targeting novel dependencies in MECOM-rearranged (r) AML: AML-191 cell line (AID 2202236; further: nearly all actives have a fitted effect of over 35% in size). Summed up:
as §2

Test [5] in a line: BET inhibitor-based combinations targeting novel dependencies in MECOM-rearranged (r) AML: AML-194 cell line (AID 2202237; further: nearly all actives have a fitted effect of over 40% in size). The method in brief:
as §2

Test [6] in a line: BET inhibitor-based combinations targeting novel dependencies in MECOM-rearranged (r) AML: UCSD-AML1 cell line (AID 2202235). Further: nearly all actives have a fitted effect of over 40% in size. The method in brief: as §1
Potency means the concentration at half of the fitted maximal effect.

`NC(=O)c1cnc2[nH]ccc2c1NC1C2CC3C[C@H]1CC(O)(C3)C2` (some centres undefined): the values for the Potency in test [1] and in test [2] were 0.209 µM (active) and 8.33 µM (active), respectively.

In the case of `Cc1cccc(/C=N/Nc2cc(N3CCOCC3)nc(OCCc3ccccn3)n2)c1`, the Potency in test [1] is 7.42 µM (active).

Consider `O=C(Nc1ncc(SCCN2CCCC2)s1)[C@]1(c2ccc(S(=O)(=O)C3CC3)cc2)C[C@H]1C1CCCCC1`, for which the Potency in test [3] is 20.9 µM (active); in test [2], 23.5 µM (active); in test [4], 18.6 µM (active); in test [5], 16.6 µM (active).

Turning to `C=CC(=O)N1CCC[C@H](n2c(=O)n(-c3ccc(Oc4ccccc4)cc3)c3c(N)ncnc32)C1`, the Potency result in test [3] and in test [6] was “inactive” throughout.

For `CC(C)Oc1ccc(-c2nn([C@@H](C)c3oc4ccc(F)cc4c(=O)c3-c3cccc(F)c3)c3ncnc(N)c23)cc1F`, the Potency in test [1] is 16.6 µM (active); in test [2], 20.9 µM (active). Moreover, in test [6], the Potency entry was “inactive”.

For the compound `O=C(NO)C1(CS(=O)(=O)c2ccc(Oc3ccc(Cl)cc3)cc2)CCOCC1`, in test [2], the Potency was 8.33 µM (active).

On to `O=C(/C=C/c1ccc(Cl)cc1)N1CCC2(CC1)CN(Cc1ccc(Cl)c(Cl)c1)C(=O)O2`, for which the Potency in test [1] is 20.9 µM (active); in test [2], 26.3 µM (active). Further, in test [5], the Potency entry was “inactive”.

Consider `O=C(Nc1cccc(Nc2ncc(Br)c(NCCc3cnc[nH]3)n2)c1)N1CCCC1`, for which the Potency is 0.118 µM (active) in test [1]; 1.66 µM (active) in test [2]; 1.18 µM (active) in test [6]; 5.25 µM (active) in test [4]; 5.9 µM (active) in test [5].

As for `C#C[C@]1(O)CC[C@H]2[C@@H]3CCc4cc(O)ccc4[C@H]3CC[C@@]21C`, the Potency in test [1] was 20.9 µM (active); in test [4] it was 14.8 µM (active); in test [5], 20.9 µM (active).

Regarding `C/C=C/C[C@@H](C)C(=O)[C@H]1C(=O)N[C@@H](C(C)C)C(=O)N(C)CC(=O)N(C)[C@@H](CC(C)C)C(=O)N[C@@H](C(C)C)C(=O)N(C)[C@@H](CC(C)C)C(=O)N[C@@H](C)C(=O)N[C@H](C)C(=O)N(C)[C@@H](CC(C)C)C(=O)N(C)[C@@H](CC(C)C)C(=O)N(C)[C@@H](C(C)C)C(=O)N1C`, the Potency was 8.11 µM (active) in test [1], 9.1 µM (active) in test [4] and 10.2 µM (active) in test [5].

In the case of `CCOC(=N)c1nc2ccc3ncnc(Nc4cc(F)c(F)cc4Cl)c3c2s1`, the Potency is 16.6 µM (active) in test [1], 5.25 µM (active) in test [4] and 6.61 µM (active) in test [5].

As to `Cc1ccc([C@@H]2O[C@H](CO)[C@@H](O)[C@H](O)[C@H]2O)cc1Cc1ccc(-c2ccc(F)cc2)s1`, the Potency in test [1] was 13.2 µM (active); in test [4], 20.9 µM (active). The Potency entry in test [6] and in test [5] was “inactive” in each case.

`COc1ccc2[nH]c(C(=O)N3CCC(CC(C)(C)O)CC3)cc2c1`: the Potency entry in test [1] and in test [5] was “inactive” throughout.

`COc1c(Nc2ncc(Cl)c(N[C@H]3[C@H](C(N)=O)[C@@H]4C=C[C@@H]3C4)n2)ccc2c1CCC(N1CCOCC1)CC2` (some centres undefined): the Potency in test [1] was 0.525 µM (active); in test [4], 18.6 µM (active). Further, the Potency entry in test [6] and in test [5] was “inactive” in each case.

For the compound `C[C@H]1CNC(=O)c2cnn3ccc(nc23)N[C@H](C)c2cc(F)ccc2O1`, the Potency in test [1] was 1.32 µM (active); in test [2], 0.833 µM (active); in test [6] it was 0.833 µM (active).

On to `Fc1ccc(-c2csc3ncnc(NCc4ccc5c(c4)OCO5)c23)cc1`, for which the figures for the Potency in test [1], in test [6] and in test [4] were 20.9 µM (active), 20.9 µM (active) and 16.6 µM (active), respectively.

Turning to `Cn1ncc(NC(=O)c2nc(-c3c(F)cccc3F)sc2N)c1N1CC[C@@H](N)[C@H](F)CC1`, the results for the Potency in test [1], in test [2] and in test [6] were 2.63 µM (active), 2.09 µM (active) and 0.0934 µM (active), respectively.

Take `COc1ccc(Cl)cc1-c1cc(=O)[nH]c(=S)n1CC(N)=O`: the Potency entry in test [1], in test [2] and in test [5] was “inactive” throughout.

Take `O=C1NC(=O)/C(=C\c2ccc(-c3ccc(F)cc3)o2)S1`: the Potency entry in test [1], in test [4] and in test [5] was “inactive” throughout.

Regarding `CCNC(=O)Nc1ccc(Oc2ncnc(N)c2/C=N/OC)cc1Cl`, the Potency in test [1] was 18.6 µM (active); in test [2], 20.9 µM (active); in test [6], 23.5 µM (active); in test [4], 16.6 µM (active); in test [5], 23.5 µM (active).

As for `Cc1[nH]c(/C=C2\C(=O)Nc3ccc(S(=O)(=O)Cc4c(Cl)cccc4Cl)cc32)c(C)c1C(=O)N1CCC[C@@H]1CN1CCCC1`, the Potency in test [1] was 5.9 µM (active); in test [6], 8.33 µM (active); in test [4], 9.34 µM (active); in test [5], 9.34 µM (active).

Turning to `Cc1ccc(-c2nc(N)nc3c2nnn3Cc2cccc(CO[C@H]3CCOC3)n2)o1`, the Potency result in test [1], in test [2], in test [6] and in test [5] was “inactive” in each case.

With `C[C@@]1(c2ncncc2F)NC(=O)c2cc(-c3cn[nH]c3)ccc21`, the Potency in test [1] is 14.8 µM (active); in test [4], 20.9 µM (active).

For `CONC(=O)Nc1ccc(-c2sc3c(c2CN(C)C)c(=O)n(-c2ccc(OC)nn2)c(=O)n3Cc2c(F)cccc2F)cc1`, the Potency entry in test [1], in test [2], in test [6] and in test [5] was “inactive” throughout.
